Our source for the composite z-score, z-score and composite Z-score values is PubChem BioAssay.

Calls of active or inactive are those of the source.

The subject of assay [1] is Human papillomavirus type 1a protein E7 (residues 44-93). Nature of the assay: HPV1a E7 fragment binders on microarrays, primary screen, biochemical, small-molecule microarray, residues 44-93, 635 nm fluorescence (AID 1108).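 Further: E7 fragment applied at 1 µg/mL in TBST for 1 h at 4 C; score combines spot fluorescence with its signal to noise ratio.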 The following applies: small-molecule microarray binding, fluorescence 635 nm; higher = more signal.
Assay [2] can be described thus: modulators of HCV replicon luciferase signal, primary screen, HCV replication inhibitor project, Huh7 cells, luciferase reporter (AID 1109).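 Further: huh7 hepatoma cells harbouring a luciferase neomycin HCV replicon reporter; luciferase luminescence as measure of HCV replicon replication; test concentration not given here.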 Particulars: 48 h, higher = more signal. On the technique in general: In antiviral work, replicon cells carry a viral genome segment that copies itself.
Assay [3] addresses Left-right determination factor 2 (Homo sapiens) (UniProt O00292). Nature of the assay: LEFTY2 binders on small-molecule microarrays, primary screen, biochemical, small-molecule microarray, 635 nm fluorescence scan (AID 1110). Particulars: LEFTY2 binding, higher = more signal.
Assay [4] has as its target Calmodulin-1 (Homo sapiens) (UniProt P0DP23). Nature of the assay: CALM1 binders on microarrays, EGTA buffer, profiling panel, biochemical, small-molecule microarray, Cy5-labelled CALM1 (AID 1111).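 Further: labelled calmodulin applied in Tris saline Tween buffer holding calcium plus EGTA and DTT.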 The following applies: Cy5-CALM1 binding fluorescence, higher = more signal.
The target is the same in assay [5]. In words: calcium-bound CALM1 binders on microarrays, profiling panel, artefact control for SMM control-protein annotation, biochemical, small-molecule microarray, Cy5-labelled CALM1, plus calcium (AID 1112).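 Further: score merges spot fluorescence with signal to noise from triplicate slides.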 The following applies: Cy5-CALM1 binding fluorescence, higher = more signal.
A short description of assay [6]: small-molecule microarray binders of probe aWnt5a, primary screen, biochemical, biotinylated probe, 635/667 nm fluorescence (AID 1113).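 Further: score merges 667 nm fluorescence intensity with signal-to-noise per printed feature.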 The following applies: higher = more signal.
The nature of assay [7]: small-molecule microarray binders of probe aShh, primary screen, biochemical, biotinylated probe, 635/667 nm fluorescence (AID 1114).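 Further: probe is biotin-labelled aShh protein from a stem cell growth factor screen; measures binding of labelled protein to compounds printed on the slide; score merges feature fluorescence at 667 nm with signal-to-noise.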 Particulars: higher = more signal.
The nature of assay [8]: small-molecule microarray binders of probe aNog, primary screen, biochemical, biotinylated probe, 635/667 nm fluorescence (AID 1115).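 Further: probe is biotinylated aNog protein used at 0.15 µg/mL for 1 h at 4 C; z-score combines 667 nm fluorescence of each spot with its signal to noise.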 Particulars: higher = more signal.
For assay [9], the target named is Torsin-1A-interacting protein 1 (Homo sapiens) (UniProt Q5JTV8). In words: LAP1 binders from COS7 cell lysate, primary screen, small-molecule microarray, 635/667 nm fluorescence (AID 1116). Particulars: COS7-hLAP1 lysate binding, 635 nm fluorescence, higher = more signal.
Chain of Torsin-1A-interacting protein 1 (Homo sapiens) (Q5JTV8 whole entry, looked up): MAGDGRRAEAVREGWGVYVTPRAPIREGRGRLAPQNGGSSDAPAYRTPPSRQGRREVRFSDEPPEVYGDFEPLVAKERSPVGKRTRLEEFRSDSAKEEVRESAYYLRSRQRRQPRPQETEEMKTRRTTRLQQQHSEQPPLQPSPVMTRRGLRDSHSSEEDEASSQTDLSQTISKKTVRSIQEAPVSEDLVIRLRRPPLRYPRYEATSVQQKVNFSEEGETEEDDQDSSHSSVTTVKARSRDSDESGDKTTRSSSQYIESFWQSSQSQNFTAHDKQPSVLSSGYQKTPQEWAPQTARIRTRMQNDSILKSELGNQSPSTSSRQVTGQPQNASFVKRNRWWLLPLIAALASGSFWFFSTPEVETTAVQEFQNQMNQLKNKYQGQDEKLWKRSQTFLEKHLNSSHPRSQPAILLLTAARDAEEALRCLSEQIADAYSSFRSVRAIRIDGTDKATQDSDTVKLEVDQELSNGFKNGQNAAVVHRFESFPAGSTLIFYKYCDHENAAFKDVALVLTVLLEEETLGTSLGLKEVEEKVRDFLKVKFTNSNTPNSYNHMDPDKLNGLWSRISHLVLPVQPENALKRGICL
For assay [10], the target named is Alpha-bungarotoxin (Bungarus multicinctus) (UniProt P60615). Nature of the assay: alpha-bungarotoxin binders on microarray, profiling panel, artefact control for SMM control protein annotation, biochemical, small-molecule microarray, Alexa647 label, 635/667 nm fluorescence (AID 1117). The following applies: alpha-BTX-A647 binding fluorescence, higher = more signal.
Chain of Alpha-bungarotoxin (Bungarus multicinctus) (P60615 whole entry, looked up): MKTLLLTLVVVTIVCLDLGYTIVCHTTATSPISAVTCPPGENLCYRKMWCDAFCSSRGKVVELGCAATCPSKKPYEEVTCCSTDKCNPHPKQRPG

A further assay has as its target Albumin (Bos taurus) (UniProt P02769). In words: bovine serum albumin binders on microarray, profiling panel, artefact control for SMM control protein annotation, biochemical, small-molecule microarray, Alexa647 label, 635/667 nm fluorescence (AID 1118).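 Further: score merges 667 nm emission intensity and signal-to-noise per printed compound spot.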 The following applies: BSA-A647 binding, fluorescence 635 nm, higher = more signal.
Assay [11] can be described thus: small-molecule microarray binders of probe aXIP, primary screen, biochemical, NeuroSMM set, 635/667 nm fluorescence (AID 1119).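 Further: probe is the protein aXip251-270 applied at 1 µg/mL to compound-printed slides; binding of probe to printed compounds measured as 667 nm fluorescence plus signal to noise.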 The following applies: higher = more signal, called active from +8 up or from −8 down.
Assay [12] is described as follows: small-molecule binders of probe aNOTCH3, primary screen, biochemical, small-molecule microarray, 635/667 nm fluorescence (AID 1120).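 Further: probe is a biotin-tagged antibody raised against NOTCH3 rather than NOTCH3 protein; score merges spot fluorescence near 667 nm with spot signal to noise.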 Particulars: higher = more signal.
Assay [13] in a line: small-molecule binders of probe aNOTCH2, primary screen, biochemical, small-molecule microarray, 635/667 nm fluorescence (AID 1121).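 Further: score merges feature fluorescence read at 667 nm with its signal to noise.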 The following applies: higher = more signal.
Assay [14] has as its target Carbonic anhydrase 2 (Homo sapiens) (UniProt P00918). Nature of the assay: CAII small-molecule binders, profiling panel, biochemical, small-molecule microarray, Alexa647-labelled CAII (AID 1122). The following applies: CAII-A647 binding fluorescence, higher = more signal.
A short description of assay [15]: COS7 lysate on small-molecule microarray, probe aHis, 635 nm (AID 1123).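 Further: z-score combines 667nm fluorescence intensity with signal-to-noise per printed compound spot.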 The following applies: COS7 cell lysate, fluorescence, higher = more signal.
Assay [16] can be described thus: compound binding in COS7 lysate, probe aLAP1, primary screen, cell lysate, small-molecule microarray (AID 1124).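 Further: lysate comes from COS7 cells expressing LAP1 and is applied at 0.3 µg/mL; score merges spot fluorescence near 667 nm with signal-to-noise over triplicate slides.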 Particulars: probe aLAP1, fluorescence, higher = more signal.
The subject of a further assay is Sam68 (KHDRBS1). Nature of the assay: Sam68 small-molecule binders, primary screen, biochemical, small-molecule microarray, 635 nm fluorescence (AID 1125).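 Further: score merges 667 nm channel intensity with signal to noise over triplicate slides.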 Particulars: small-molecule microarray binding, higher = more signal.
Assay [17] concerns Chordin-like protein 2 (CHRDL2). Nature of the assay: CHRDL2 small-molecule binders, primary screen, biochemical, small-molecule microarray, 635 nm fluorescence (AID 1126).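 Further: printed compound slides probed with Chrdl2 protein at 4 µg/mL for 1 h at 4 C; score merges 667 nm emission intensity with signal to noise over three replicate slides.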 Particulars: small-molecule microarray binding, fluorescence 635 nm; higher = more signal.
In assay [18] the target is Concanavalin-A (Canavalia ensiformis) (UniProt P02866). Nature of the assay: ConA small-molecule binders, primary screen, artefact control for SMM control protein annotation, biochemical, small-molecule microarray, Alexa647 label, 635 nm (AID 1127).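 Further: z combines 667 nm emission intensity with signal-to-noise across three replicate slides.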 Particulars: ConA-A647 binding fluorescence, higher = more signal.
Chain of Concanavalin-A (Canavalia ensiformis) (P02866 whole entry, looked up): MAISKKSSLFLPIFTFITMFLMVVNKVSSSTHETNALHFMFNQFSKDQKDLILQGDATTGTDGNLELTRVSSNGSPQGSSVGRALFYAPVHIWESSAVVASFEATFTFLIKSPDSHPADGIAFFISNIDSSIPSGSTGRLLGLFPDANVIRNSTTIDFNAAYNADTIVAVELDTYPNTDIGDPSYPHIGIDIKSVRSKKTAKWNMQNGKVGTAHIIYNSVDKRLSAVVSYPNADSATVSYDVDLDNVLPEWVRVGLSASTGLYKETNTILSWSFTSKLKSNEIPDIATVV

Chain of Albumin (Bos taurus) (P02769 whole entry, looked up): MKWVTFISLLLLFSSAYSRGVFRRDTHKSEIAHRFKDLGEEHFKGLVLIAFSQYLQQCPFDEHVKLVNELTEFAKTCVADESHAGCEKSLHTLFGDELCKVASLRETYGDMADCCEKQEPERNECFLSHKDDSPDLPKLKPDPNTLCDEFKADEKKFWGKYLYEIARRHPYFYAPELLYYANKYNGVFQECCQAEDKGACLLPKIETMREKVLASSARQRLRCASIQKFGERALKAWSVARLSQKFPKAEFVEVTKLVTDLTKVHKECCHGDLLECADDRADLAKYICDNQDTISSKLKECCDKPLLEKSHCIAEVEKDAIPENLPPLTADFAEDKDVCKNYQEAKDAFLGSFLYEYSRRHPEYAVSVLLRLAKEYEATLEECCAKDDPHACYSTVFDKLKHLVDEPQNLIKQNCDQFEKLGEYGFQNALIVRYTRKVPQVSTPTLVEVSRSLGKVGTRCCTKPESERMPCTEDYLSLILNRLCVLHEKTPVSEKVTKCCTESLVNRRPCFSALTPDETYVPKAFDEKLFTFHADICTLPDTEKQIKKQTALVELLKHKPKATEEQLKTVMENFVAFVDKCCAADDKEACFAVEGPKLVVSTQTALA
Chain of Left-right determination factor 2 (Homo sapiens) (O00292 whole entry, looked up): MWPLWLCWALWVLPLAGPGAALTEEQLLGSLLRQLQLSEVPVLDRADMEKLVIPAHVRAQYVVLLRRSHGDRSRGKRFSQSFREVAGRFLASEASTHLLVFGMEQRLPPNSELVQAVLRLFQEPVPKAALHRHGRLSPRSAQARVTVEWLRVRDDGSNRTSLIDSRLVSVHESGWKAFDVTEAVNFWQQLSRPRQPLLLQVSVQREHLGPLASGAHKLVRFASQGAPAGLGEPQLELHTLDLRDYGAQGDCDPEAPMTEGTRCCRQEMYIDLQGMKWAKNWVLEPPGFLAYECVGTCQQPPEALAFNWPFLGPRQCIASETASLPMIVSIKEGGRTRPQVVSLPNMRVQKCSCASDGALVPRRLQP

On to `COc1ccccc1CN1C(=O)c2ccccc2[C@](Cc2ccccc2I)(C(=O)NCCN2CCOCC2)[C@@H]1c1ccc(CO)cc1`, for which the composite z-score in assay [1] is 1.36; in assay [3], 1.01; in assay [4], 0.688; in assay [5], -0.768; in assay [6], -0.0118; in assay [7] it was -0.144. Also, the composite z-score in [8] is -0.0746; in assay [9], 0.488; in [10], 1.19; with Albumin (Bos taurus), 0.655; in assay [12] it was 0.0629; in assay [13], -0.0288. Moreover, the composite z-score is 0.646 in assay [14]; 1.71 in assay [15]; 1.01 in [16]; 1.29 in the assay on Sam68 (KHDRBS1); 0.617 in assay [17]; 1.1 in assay [18]. Besides, the z-score in [2] was -2.96. Also, the composite Z-score in assay [11] is -0.0337 (inactive).
Regarding `C=CC[C@]1(C(=O)N(C)C)N=C(c2ccc(OCCCO)cc2)O[C@H]1c1ccccc1`, the composite z-score in assay [1] is 1.46; in assay [3], -0.309; in assay [4] it was 1.57; in assay [5] it was 0.19; in assay [6], 0.224; in [7] it was 0.33. In addition, the composite z-score was 1.15 in [8]; 0.765 in assay [9]; 1.25 in assay [10]; 0.641 in the assay with Albumin (Bos taurus); 0.297 in [12]; -0.124 in assay [13]. In addition, the composite z-score in assay [14] is 0.687; in assay [15], 2.93; in assay [16], 0.795; with Sam68 (KHDRBS1), 1.26; in assay [17] it was -0.336; in assay [18], 0.999. Further, in assay [2], the z-score is -2. For the same compound, the composite Z-score in assay [11] was -0.001 (inactive).
Regarding `CCCC[C@H]1OB(O)C[C@H]2C1=C(COc1ccccc1)Cn1c(=O)n(-c3ccccc3)c(=O)n12`, the composite z-score was 1.03 in assay [1]; 0.375 in assay [3]; 0.292 in assay [4]; -0.0404 in assay [5]; -0.186 in [6]; -0.16 in [7]. Moreover, the composite z-score in assay [8] is -0.555; in assay [9] it was 0.654; in [10], -0.334; with Albumin (Bos taurus) it was 0.196; in assay [12], 0.0705; in assay [13], -0.114. Further, the composite z-score in [14] amounted to 0.247; in [15] it was 1.1; in [16] it was 0.0367; with Sam68 (KHDRBS1), 1.14; in assay [17], 0.357; in [18] it was 0.501. Also, the z-score in assay [2] was -0.917. Also, in assay [11], the composite Z-score was 0.131 (inactive).
In the case of `O=C1C2C=CC(C(O)c3ccccn3)N(Nc3ccccc3)C2C(=O)N1c1ccccc1` (stereo not given), the composite z-score in [1] was 0.132; in assay [3], -0.136; in [4], 0.167; in assay [5] it was -0.0451; in assay [6], -0.0758; in [7], -0.291. The composite z-score in assay [8] was 0.0373; in [9], 0.529; in assay [10], 0.31; with Albumin (Bos taurus), 1.03; in assay [12] it was -0.0026; in [13], -0.0995. Also, the composite z-score was 0.824 in [14]; 0.696 in [15]; -0.247 in [16]; -0.419 in the assay on Sam68 (KHDRBS1); -0.493 in assay [17]; 0.36 in [18]. The compound also returned a z-score in [2] of 0.819. Also, the composite Z-score in assay [11] is 0.959 (inactive).
Take `CN(C)CCCCCCNC(=O)[C@@H]1C[C@@H]2C(=O)NCC(=O)N2[C@@H]1c1ccc(O)cc1`: the composite z-score in assay [1] was 1.33; in assay [3] it was 0.932; in [4] it was -1.53; in assay [5], -1.89; in assay [6] it was 0.0785; in assay [7] it was 0.46. In addition, the composite z-score is -0.213 in [8]; 1.96 in assay [9]; 1.83 in assay [10]; -0.671 with Albumin (Bos taurus); 0.173 in assay [12]; -0.126 in assay [13]. In addition, the composite z-score in assay [14] stood at 0.683; in [15] it was 2.86; in assay [16], 0.328; in the assay on Sam68 (KHDRBS1), 1.33; in assay [17] it was 1.4; in assay [18] it was 1.21. Also, the z-score in assay [2] was found to be 0.589. Also, the composite Z-score in [11] is 2.25 (inactive).
